Measured values as given in the supplement of paper PMC11417369.
± gives the standard deviation of the averaged measurements. The full ranking holds about 25,000 sequences; the median of “ln(normalized median fluorescence intensity)” is about 7.9, and the highest 2% start at about 11. The list comes from a sample in which the highest values are over-represented; it also holds similar and randomly drawn sequences.

system: PfAP2-I AP2 domain 3 (GST-tagged); assay: gcPBM binding intensity (ln(normalized median fluorescence intensity)); higher = stronger DNA binding
How it was run: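 In this array assay, P. falciparum DNA-binding domains with a GST tag, expressed in E. coli, were applied for 1 h to primer-extended double-stranded 36-bp intergenic genomic probes and negative controls on an Agilent 4 × 180k array. Bound protein was visualised with Alexa488 anti-GST antibody at 488 nm. Binding intensity is the highest Masliner-normalised natural-log median intensity across replicate spots of either probe orientation.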

Compared with “AATATATTTTTTTTTTGTACATATTGTAAAATAATA [XGTACX_site6805]”, “ATATATTGCACTTTTTGTACATAATGAAAAATTTTT [XGTACX_site8223]” is higher in “gcPBM binding intensity (ln)” value: 7.83 ± 0.22 for the first, 11.5 ± 1 for the second.

“ATTTTTTTTTTTTTTTTTTTTGCACCATAAAATAAT [CACACA_negctrl_site1324]” and “AATATTGCACCATTTTGTACATAATATATTCAAATA [XGTACX_site475]” are within error of each other in “gcPBM binding intensity (ln)” value: 11.2 ± 0.56 for the first, 11.7 ± 0.74 for the second.

First: TACAACAATTTTTGCACACACCAAAACATAAAATAA [CACACA_site4964]
Second: AAAATAAATAAATATACACACCATATATATATTTTT [CACACA_site5573]
The “gcPBM binding intensity (ln)” value of the first is higher: 9.15 ± 0.22 for the first, 7.61 ± 0.39 for the second.

“AAAAAATTTTGAAATTGTACATATATAAAAAATATA [XGTACX_site2629]” and “TAAAAATATTTTCATTGTACATATATATAAATATAT [XGTACX_site1123]” are the same in “gcPBM binding intensity (ln)” value: 7.59 ± 0.29 for the first, 7.59 ± 0.3 for the second.

“AAAAATGAATTATTTTGTACATATATATATATATAT [XGTACX_site3410]” and “TTTCTTCGAAATAGAACACTTGTGCAAAATAAGCAA [XGTACX_negctrl_site361]” are within error of each other in “gcPBM binding intensity (ln)” value: 9.48 ± 0.54 for the first, 9.9 ± 0.23 for the second.

“AAATTTAAAAATAAAGAACACACATATGTAAAATAT [CACACA_site9252]” and “AGGATACACGGACACACACACATATAGATTTATATA [CACACA_site6552]” are within error of each other in “gcPBM binding intensity (ln)” value: 7.91 ± 0.76 for the first, 8.14 ± 0.2 for the second.

First: AATTTATTAAAAAAATGTACTTATTTTTTTGTATAA [XGTACX_site5844]
Second: TTTATTCAAGGAATAGTGCATAATAATAAGTATTAT
The “gcPBM binding intensity (ln)” value of the first is lower: 7.61 ± 0.11 for the first, 11.2 ± 0.62 for the second.

Going from ATTTATAATATTCAAGTGCATATATATTTTTTACTT to ATATATTTTTATATAGTGCAAGTAATAAAAAGGAAT, the “gcPBM binding intensity (ln)” value rises from 9.57 ± 0.14 to 10.04 ± 0.099.

“TACTATTTTTATAATACACACATATATTTGTGATAT [CACACA_site1775]” and “TATATATAATATTATACACACATATCTGCATAATAT [CACACA_site4202]” are within error of each other in “gcPBM binding intensity (ln)” value: 7.84 ± 0.44 for the first, 8.13 ± 0.49 for the second.

Going from “TTTGTTATATTTAATACACACATATTATAAACACAT [CACACA_site7703]” to TTAATATATTATCTGGTGCATAAACACGTTATACCT, the “gcPBM binding intensity (ln)” value rises from 8.07 ± 0.34 to 11.3 ± 0.64.

First: GGTTATATATTTTTTGCACACCAAAAAAGAGAATAT [CACACA_site2731]
Second: ATGGCATAAATATATGCACACACAAAAAAAAAAAAA [CACACA_site7902]
The “gcPBM binding intensity (ln)” value of the first is higher: 9.56 ± 0.14 for the first, 8.98 ± 0.11 for the second.

First: TGAATATTCATATGCACACAAATTAATATACATAAT [CACACA_site442]
Second: AACTCATAGGAGTGTGCACACAAAAAATTAAAAAAA [CACACA_site8996]
The “gcPBM binding intensity (ln)” value of the first is lower: 8.675 ± 0.021 for the first, 9.52 ± 0.42 for the second.

Compared with “TATATATATTTATGCACACAAAATATATTATAGAAT [CACACA_site3740]”, “ATTATATACATATATGCACACAAAAAAATATATATT [CACACA_site8508]” is lower in “gcPBM binding intensity (ln)” value: 9.99 ± 0.4 for the first, 9.04 ± 0.12 for the second.

Going from “AACTCATAGCGGTGTGCACACAAAAAATTAAAAAAA [CACACA_site3033]” to “ATTAATTTTATATATGCACACAAAATATGTTCATAT [CACACA_site9350]”, the “gcPBM binding intensity (ln)” value falls from 9.9 ± 0.2 to 9.13 ± 0.099.

“TTTTCATATTATAGTGCACACAAAAATATATATATG [CACACA_site8929]” and “ATTCACAAATATATGGTGCATAATATATATATATAT [GTGCAC_site9674]” are within error of each other in “gcPBM binding intensity (ln)” value: 11.5 ± 0.47 for the first, 11.31 ± 0.078 for the second.

“CTCATAGTTGGGTGCACACAAAAAATTAAAAAAATA [CACACA_site3032]” and “TTCATATTATAGTGCACACAAAAATATATATATGGT [CACACA_site2855]” are within error of each other in “gcPBM binding intensity (ln)” value: 11.1 ± 0.81 for the first, 11.3 ± 0.43 for the second.

First: CATATAAAAATATATGCACACAAATAAAAAATTATA [CACACA_site9210]
Second: AAAAGGGAAATAAAATAAAAAAAGAAACATATATAG [CACACA_negctrl_site455]
The “gcPBM binding intensity (ln)” value of the first is higher: 8.94 ± 0.39 for the first, 7.72 ± 0.76 for the second.

“ATATGATCATAAAACACACACACAAAAAAAAAAAAA [CACACA_site1806]” and “TATATATGTGTATAGAGTACACGTTTTTTTTAATAT [XGTACX_site3128]” are within error of each other in “gcPBM binding intensity (ln)” value: 7.95 ± 0.75 for the first, 7.71 ± 0.38 for the second.

First: ATTGTATTAAAATGCACACATATCAAGAGGAATTTT [CACACA_site283]
Second: AAAGAAAATAACAAAATTTTGAAAACATCACATTCG [CACACA_negctrl_site89]
The “gcPBM binding intensity (ln)” value of the first is higher: 9.095 ± 0.064 for the first, 7.63 ± 0.69 for the second.

First: ATCAAAATGTTAAAGATACACACCTAACAAACACAA [CACACA_site955]
Second: TAAATCATTTATTAAGTGCAATATTCTTTTTGAGAT
The “gcPBM binding intensity (ln)” value of the first is lower: 7.96 ± 0.19 for the first, 10.3 ± 0.28 for the second.

Compared with ATATATATATATATGGTGCATGAAAATTTACTTTGA, “TATATATGTATGTATGTACACACAAAAAATGGAATA [CACACA_site9235]” is lower in “gcPBM binding intensity (ln)” value: 10.11 ± 0.085 for the first, 8.05 ± 0.45 for the second.

Compared with “CGTATATCACCAACTAGTACATATAAATAAATAAAT [XGTACX_site8837]”, AAAAAGGTTAAGGTAGTGCATAATAAAGAATATTAA is higher in “gcPBM binding intensity (ln)” value: 7.92 ± 0.5 for the first, 11 ± 0.45 for the second.

“AAAAAGAATATAAGTAGTACAGTGCATATAATAATT [XGTACX_site617]” and “TATATAATATATATAGTGCATAAGTTCAAAAGAATA [GTGCAC_site9805]” are within error of each other in “gcPBM binding intensity (ln)” value: 10.3 ± 0.37 for the first, 9.95 ± 0.16 for the second.
